Sampled rows, rich in hits. Any-hit rate of the full collection: about 1.6%.
NSD2 inh – NSD2 (human) methyltransferase inhibition; NSD2 peptide methylation, AlphaScreen, 120 min; inhibition, % at 12.5 µM; actives 0.54% (n = 310,000); in the data active means inhibition above about 50%
UBC9 SUMO inh – SUMOylation inhibition; inhibition, % at 35 µM; P63279; actives 0.36% (n = 290,000); AID 2006; HTRF SUMOylation assay, SAE1/SAE2 + UBC9, in vitro; in the data active means inhibition above about 50%, passing the limit was not always enough
Casp6 inh – caspase-6 (human) enzyme inhibition; inhibition, % at 12.5 µM; P55212; purified caspase-6, Z-VEID-R110 cleavage fluorescence; actives 0.53% (n = 350,000);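 active means mean inhibition across replicates at least about 35%, with every replicate also reaching that limit, limit read from the data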;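 further: 0% = median of neutral control wells and 100% = no fluorescence left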
Target sequence (P55212 24-179 limits assumed): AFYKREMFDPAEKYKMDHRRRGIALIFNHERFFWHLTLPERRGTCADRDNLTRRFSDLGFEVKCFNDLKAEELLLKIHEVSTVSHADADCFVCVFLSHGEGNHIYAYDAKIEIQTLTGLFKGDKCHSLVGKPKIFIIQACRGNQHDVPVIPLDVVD
Target sequence (P55212 194-293 limits assumed): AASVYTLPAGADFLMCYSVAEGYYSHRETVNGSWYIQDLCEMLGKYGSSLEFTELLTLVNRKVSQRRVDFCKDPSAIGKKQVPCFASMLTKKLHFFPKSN
SIRT5 inh – blocks human SIRT5 desuccinylation of peptide. Q9NXA8. inhibition, % at 15 µM. actives 1.1% (n = 330,000). Purified SirT5, succinyl-peptide AMC, trypsin-coupled fluorescence; in the data active means inhibition above about 15%
Target sequence (Q9NXA8 whole entry, looked up): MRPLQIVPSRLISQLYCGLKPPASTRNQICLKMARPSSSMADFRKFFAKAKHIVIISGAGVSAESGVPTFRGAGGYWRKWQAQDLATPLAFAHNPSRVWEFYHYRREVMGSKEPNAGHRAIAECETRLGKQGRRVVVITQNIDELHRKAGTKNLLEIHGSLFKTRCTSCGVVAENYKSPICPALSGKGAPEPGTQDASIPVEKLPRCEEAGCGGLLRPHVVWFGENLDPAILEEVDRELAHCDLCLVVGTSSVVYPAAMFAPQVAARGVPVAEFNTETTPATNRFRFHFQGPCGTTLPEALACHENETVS
Starred values were filed as active, the others as inactive; nt = not tested or not shown; ! = a repeat was not active.

SMILES	NSD2 inh	UBC9 SUMO inh	Casp6 inh	SIRT5 inh
COCCCNc1nc2cc(OC)c(OC)cc2c2nc(-c3ccccc3)nn12	-1	13	-2	21*
O=C(Cc1cccnc1)N1CC(=O)N2[C@H](CO)[C@H](c3ccc(/C=C/c4ccccc4)cc3)[C@@H]2C1	nt	nt	nt	7
C[C@@H]1CN([C@@H](C)CO)C(=O)c2cc(NC(=O)Cc3ccccc3)ccc2O[C@H]1CN(C)S(=O)(=O)c1cn(C)cn1	nt	nt	1	-9
O=C(CC1CC1)Nc1ccc2c(c1)[C@H]1C[C@@H](CC(=O)NC3CCCCC3)O[C@H](CO)[C@H]1O2	nt	nt	-4	-3
Cc1ccc(S(=O)(=O)N(C)C[C@@H]2Oc3ccc(NC(=O)CCC(F)(F)F)cc3CC(=O)N([C@@H](C)CO)C[C@H]2C)cc1	nt	nt	-2	4
Cc1cccc(COC[C@H](Cc2ccccc2)N2CCN(C(=O)c3cc(Cl)cc(Cl)c3)CCC2=O)c1	nt	nt	-2	41*
C[C@H](CO)N1C[C@H](C)[C@H](CN(C)Cc2cccc(C(F)(F)F)c2)Oc2ncc(-c3ccc(F)cc3)cc2C1=O	nt	nt	1	18*
COc1ccc(OC)c(NC(=O)CSc2nnc(CNC(=O)c3ccco3)o2)c1	nt	22	nt	nt
COc1ccc2c3c([nH]c2c1)[C@H](CO)N(CC1CC1)CC31CN(C(=O)C2CCOCC2)C1	nt	nt	3	nt
C[C@H]1CN([C@@H](C)CO)C(=O)Cc2cc(NC(=O)c3ccncc3)ccc2O[C@H]1CN(C)CC1CC1	nt	nt	-1	-2
C[C@@H]1CN([C@H](C)CO)C(=O)c2cc(NS(=O)(=O)c3cn(C)cn3)ccc2O[C@H]1CN(C)CC1CCCCC1	nt	nt	2	17*
CO[C@@H](CN(C)C(=O)Nc1ccc(Cl)cc1)[C@@H](C)CN(Cc1ccccc1Cl)[C@H](C)CO	nt	nt	-1	5
C[C@H](CO)N1C[C@H](C)[C@H](CN(C)C(=O)c2cc(-c3ccccc3)on2)OCc2cnnn2CCCC1=O	nt	nt	4	18*!
O=c1c2ccccc2nc2n1CCCCC2	-6	9	nt	nt
Cc1nc(S/C(=C\c2ccc(-c3ccc(C(=O)O)c(Cl)c3)o2)C(=O)O)n[nH]1	nt	43	59*	28*
C[C@@H]1CN([C@@H](C)CO)C(=O)Cc2cc(NS(=O)(=O)c3ccccc3)ccc2O[C@H]1CN(C)CC1CCCCC1	nt	nt	2	19*
CSc1ccc(/C=C(\C(=O)O)c2ccc(S(=O)(=O)N3CCCCC3)s2)cc1	3	20	44*	7
CC(C)c1ccc(S(=O)(=O)/N=C2/C=C(Sc3ncn[nH]3)C(=O)c3ccccc32)cc1	nt	90*	nt	nt
CO[C@H]1CN(C)C(=O)c2cc(NC(=O)c3nc4ccccc4s3)ccc2OC[C@H](C)NC[C@H]1C	nt	nt	-2	1.9*
O=C(Cc1c[nH]c2ccccc12)OCC(=O)c1ccccc1	5	-31	1	-2
O=c1c2ccccc2nc(/C=C/c2cccnc2)n1CCc1ccccc1	-2	49	6	3
CCCN1[C@@H]2c3ccc(C4=CCCCC4)c(=O)n3C[C@@H]2[C@@H](CO)[C@@H]1C(=O)NCCCN(C)C	nt	nt	4	-8
C[C@@H](NC(=O)[C@@H]1[C@@H](CO)[C@@H]2Cn3c(ccc(C4=CCCCC4)c3=O)[C@H]1N2)c1ccccc1	nt	nt	-3	-21
Cc1ccc(S(=O)(=O)/N=C2/C=C(Sc3ncn[nH]3)C(=O)c3ccccc32)cc1	nt	95*	nt	nt
CC(C)NC(=O)N(C)C[C@@H]1Oc2ccc(NC(=O)Nc3ccc(F)cc3)cc2CC(=O)N([C@@H](C)CO)C[C@H]1C	nt	nt	1	4
SMILES	NSD2 inh	UBC9 SUMO inh	Casp6 inh	SIRT5 inh
COc1cccc(-c2ccc3c(c2)[C@@H]2[C@@H](CCN2C(=O)c2ccccc2F)[C@H](CO)N3C)c1	nt	nt	-1	20*
COc1ccc(S(=O)(=O)N(C)C[C@H]2OCCCC[C@@H](C)Oc3ccc(NS(=O)(=O)c4cccs4)cc3C(=O)N([C@H](C)CO)C[C@H]2C)cc1	nt	nt	1	2
CCN(c1ccccc1)S(=O)(=O)c1ccc(Cl)c(NC(=O)CN2C(=O)NC3(CCCC3)C2=O)c1	1	-23	0	16*
Cc1cc(OC(C(=O)O)c2ccccc2)c2c(C)c(Cc3ccccc3)c(=O)oc2c1 (configuration not stated)	0	51*	2	-4
COc1ccc(S(=O)(=O)Nc2ccc3c(c2)C(=O)N([C@@H](C)CO)C[C@@H](C)[C@H](CN(C)S(=O)(=O)c2ccc(Cl)cc2)OCCCC[C@@H](C)O3)cc1	nt	nt	1	16*
O=C1C(Nc2ccccc2)=C/C(=N/S(=O)(=O)c2cccs2)c2ccccc21	nt	49	nt	nt
CC(C)NC(=O)N1CCCCN2[C@H](C1)[C@@H](c1ccc(C#CC3CC3)cc1)[C@@H]2CO	nt	nt	0	22*
Cc1ccc(-n2nnnc2SCC(=O)NC2CC2)cc1C	nt	10	57*	-3
C[C@@H]1CN([C@H](C)CO)S(=O)(=O)c2ccc(-c3ccc(C(=O)N(C)C)cc3)cc2O[C@@H]1CN(C)Cc1ccc2c(c1)OCO2	nt	nt	-2	1
COCC(=O)Nc1ccc2c(c1)[C@H]1C[C@@H](CC(=O)NCC3CC3)O[C@@H](CO)[C@H]1O2	nt	nt	-1	-2
COc1ccc(S(=O)(=O)Nc2ccc3c(c2)C(=O)N([C@@H](C)CO)C[C@@H](C)[C@@H](CN(C)S(=O)(=O)c2ccc(F)cc2)OCCCC[C@@H](C)O3)cc1	nt	nt	1	11
COc1ccc(S(=O)(=O)N[C@H]2CC[C@@H](CCNC(=O)Cc3ccccn3)O[C@@H]2CO)cc1	nt	nt	0	-2
C[C@@H]1CN([C@@H](C)CO)C(=O)c2cc(NC(=O)NC3CCCCC3)ccc2O[C@@H](C)CCCCO[C@H]1CN(C)C(=O)CCC(F)(F)F	nt	nt	2	-3
CCOCC(=O)Nc1nc(C)cc(C)n1	1	69*	4	-2
COc1ccc(N(C(=O)c2snc(C(N)=O)c2N)C(C(=O)NC2CCCC2)c2ccco2)c(OC)c1 (configuration not stated)	5	14	63*	-3
S=c1[nH]c2cc(Cl)c3cccnc3c2o1	5	28	51*	1
COc1cccc(NC(=O)c2ccccc2)c1	nt	nt	7	32*
COc1ccc(CNC(=O)N(C)C[C@H]2OCc3ccccc3-c3ccccc3C(=O)N([C@@H](C)CO)C[C@H]2C)cc1	nt	nt	0	-3
C[C@H](CO)N1C[C@H](C)[C@@H](CN(C)Cc2ccncc2)Oc2ccc(NC(=O)CCN3CCOCC3)cc2C1=O	nt	nt	2	3
Cn1cc(-c2ccccc2C(N)=O)c(=O)c2cc(Cl)ccc21	20	11	9	0
COc1ccc2c3c(n(C)c2c1)[C@H](CO)N(C(=O)Cc1ccccn1)CC31CN(CC2CCOCC2)C1	nt	nt	1	nt
CO[C@H]1CN(C)C(=O)c2cc(NC(=O)Nc3ccc(F)cc3)ccc2OC[C@@H](C)NC[C@@H]1C	nt	nt	-1	-4

Compound activity: PubChem BioAssay, several laboratories
